Measured values taken from the supplement of paper PMC10849652.
Of roughly 7,900 targets only a part is listed; those with a hit were picked by preference. About 0.6% of all pairs of compound and target were hits.

How the values were obtained:
Assay in all cases: log2 fold change, soluble protein after heating vs DMSO (PISA); higher = thermal stabilisation; K562 cells, 10 uM, 30 min; active = over 0.2 and 3.5 SD of the protein, either way, in both replicates (recomputed)
[1] = compound: NC(=O)Nc1cc(-c2cccc(F)c2)sc1C(=O)N[C@H]1CCCNC1
In short: (§1)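 K562 cells (2×10^6 cells/mL) were treated with 10 μM compound for 30 min, and aliquots were heated for 3 min over 48°C-58°C. Pooled aliquots were extracted in PBS with 0.5% NP-40 at 4°C, and the supernatant after 21,000xg for 90 min was measured by TMTpro 16plex LC-MS/MS with channel sums equalised. Reported thermal stability, relative to control samples and from duplicates, is a log2 fold change.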

[2] = compound: NC(=O)c1cnc(N[C@@H]2CCCC[C@@H]2N)nc1Nc1cccc(-n2nccn2)c1
In short: as §1

[3] = compound: NC1(c2ccc(-c3nc4ccn5c(=O)[nH]nc5c4cc3-c3ccccc3)cc2)CCC1
In short: as §1

[4] = compound: NCC(=O)Nc1ccc(-n2nc(C(F)(F)F)cc2-c2ccc3c(ccc4ccccc43)c2)cc1
In short: as §1

entinostat = compound: Nc1ccccc1NC(=O)c1ccc(CNC(=O)OCc2cccnc2)cc1 [entinostat]
In short: as §1

vorinostat = compound: O=C(CCCCCCC(=O)Nc1ccccc1)NO [vorinostat]
In short: as §1

citarinostat = compound: O=C(CCCCCCNC(=O)c1cnc(N(c2ccccc2)c2ccccc2Cl)nc1)NO [citarinostat]
In short: as §1

silmitasertib = compound: O=C(O)c1ccc2c(c1)nc(Nc1cccc(Cl)c1)c1ccncc12 [silmitasertib]
In short: as §1

[5] = compound: O=C1NC(=O)C(c2cnc3ccccn23)=C1c1cn2c3c(cc(F)cc13)CN(C(=O)N1CCCCC1)CC2
In short: as §1

[6] = compound: c1cc(OCCN2CCCCC2)cc(-c2n[nH]c3ccc(-c4nnc[nH]4)cc23)c1
In short: as §1

entospletinib = compound: c1cn2cc(-c3ccc4cn[nH]c4c3)nc(Nc3ccc(N4CCOCC4)cc3)c2n1 [entospletinib]
In short: as §1

Measured: log2 fold change

WRB (UniProt O00258)
UniProt O00258, sequence (O00258 whole entry, looked up): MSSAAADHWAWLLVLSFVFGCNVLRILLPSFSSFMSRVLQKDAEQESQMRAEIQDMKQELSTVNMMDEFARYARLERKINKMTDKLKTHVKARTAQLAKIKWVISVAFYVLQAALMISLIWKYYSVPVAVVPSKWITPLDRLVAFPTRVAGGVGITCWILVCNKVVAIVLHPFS
inactive: [1] 0.003 | [2] 0.019 | [3] -0.018 | [4] 0.006 | entinostat -0.011 | vorinostat -0.035 | citarinostat 0.034 | silmitasertib 0.028 | [5] 0.062 | [6] -0.042 | entospletinib 0.005

UBIAD1 (UniProt Q9Y5Z9)
inactive: [1] -0.089 | [2] 0 | [3] 0.055 | [4] -0.122 | entinostat -0.076 | vorinostat -0.075 | citarinostat -0.301 | silmitasertib 0.013 | [6] 0.181 | entospletinib -0.013

UBC (UniProt P0CG48)
UniProt P0CG48, sequence (P0CG48 whole entry, looked up): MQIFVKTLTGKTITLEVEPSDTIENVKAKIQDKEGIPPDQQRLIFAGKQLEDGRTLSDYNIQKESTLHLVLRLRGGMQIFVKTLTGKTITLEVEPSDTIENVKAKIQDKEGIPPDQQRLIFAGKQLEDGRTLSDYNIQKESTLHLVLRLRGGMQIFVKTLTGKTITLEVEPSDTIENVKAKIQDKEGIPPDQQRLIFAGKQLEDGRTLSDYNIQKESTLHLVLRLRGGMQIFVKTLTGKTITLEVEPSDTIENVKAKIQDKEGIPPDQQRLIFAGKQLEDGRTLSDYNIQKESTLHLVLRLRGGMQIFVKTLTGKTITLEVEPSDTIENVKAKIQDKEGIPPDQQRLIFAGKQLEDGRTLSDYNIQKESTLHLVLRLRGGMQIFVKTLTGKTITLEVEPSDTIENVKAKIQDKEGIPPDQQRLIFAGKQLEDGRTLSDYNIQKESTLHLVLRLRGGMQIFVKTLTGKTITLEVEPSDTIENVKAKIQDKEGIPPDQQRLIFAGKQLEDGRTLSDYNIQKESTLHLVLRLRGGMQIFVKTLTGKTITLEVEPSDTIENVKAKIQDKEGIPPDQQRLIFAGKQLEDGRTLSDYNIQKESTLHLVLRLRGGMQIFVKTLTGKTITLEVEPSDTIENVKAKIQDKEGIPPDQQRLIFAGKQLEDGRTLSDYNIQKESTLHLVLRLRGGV
inactive: [1] -0.003 | [2] -0.022 | [3] 0.214 | [4] 0.01 | entinostat -0.023 | vorinostat -0.11 | citarinostat -0.13 | silmitasertib -0.076 | [5] -0.117 | [6] -0.068 | entospletinib 0.068

TMEM263 (UniProt Q8WUH6)
inactive: [1] -0.044 | [2] -0.335 | [3] -0.389 | [4] -0.299 | entinostat 0.123 | vorinostat 0.058 | citarinostat 0.068 | silmitasertib 0.057 | [5] -0.08 | [6] -0.037 | entospletinib -0.032

XRCC6 (UniProt P12956)
inactive: [1] -0.064 | [2] -0.143 | [3] -0.139 | [4] -0.08 | entinostat 0.098 | vorinostat 0.134 | citarinostat 0.107 | silmitasertib 0.026 | [5] -0.119 | [6] -0.049 | entospletinib 0

XRCC1 (UniProt P18887)
UniProt P18887, sequence (P18887 whole entry, looked up): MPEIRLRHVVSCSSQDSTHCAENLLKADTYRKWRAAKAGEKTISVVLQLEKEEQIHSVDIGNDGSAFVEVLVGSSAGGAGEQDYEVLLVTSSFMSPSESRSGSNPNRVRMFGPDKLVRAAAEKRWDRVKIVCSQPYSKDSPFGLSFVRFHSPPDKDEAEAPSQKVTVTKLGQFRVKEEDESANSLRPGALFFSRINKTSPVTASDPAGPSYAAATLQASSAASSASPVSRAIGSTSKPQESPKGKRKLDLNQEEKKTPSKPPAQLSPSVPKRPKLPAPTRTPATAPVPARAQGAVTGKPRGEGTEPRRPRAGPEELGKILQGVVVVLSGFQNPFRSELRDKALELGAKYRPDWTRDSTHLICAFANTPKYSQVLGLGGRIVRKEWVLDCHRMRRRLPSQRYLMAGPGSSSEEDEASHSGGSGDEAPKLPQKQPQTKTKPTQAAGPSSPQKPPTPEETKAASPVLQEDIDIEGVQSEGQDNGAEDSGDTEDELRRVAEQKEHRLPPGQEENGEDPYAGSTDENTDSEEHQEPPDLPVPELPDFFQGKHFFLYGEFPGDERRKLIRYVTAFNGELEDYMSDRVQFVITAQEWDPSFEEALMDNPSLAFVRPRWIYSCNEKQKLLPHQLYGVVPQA
inactive: [1] -0.011 | [2] -0.183 | entinostat 0.064 | vorinostat 0.228 | [5] -0.211

TVP23C (UniProt Q96ET8)
UniProt Q96ET8, sequence (Q96ET8 whole entry, looked up): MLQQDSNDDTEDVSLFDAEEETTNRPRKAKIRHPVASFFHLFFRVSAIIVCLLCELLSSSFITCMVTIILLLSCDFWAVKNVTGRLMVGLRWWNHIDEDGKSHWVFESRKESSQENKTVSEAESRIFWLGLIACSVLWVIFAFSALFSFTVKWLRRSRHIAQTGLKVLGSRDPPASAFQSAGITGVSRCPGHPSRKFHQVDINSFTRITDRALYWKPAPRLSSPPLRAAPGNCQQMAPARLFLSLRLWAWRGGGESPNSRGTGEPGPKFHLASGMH
active: entospletinib 0.419
inactive: [2] -0.021 | [3] -0.023 | [4] -0.003 | vorinostat 0.045 | citarinostat -0.297 | silmitasertib 0.132 | [6] 0.081

TOM1 (UniProt O60784)
inactive: [1] 0.044 | [3] -0.176 | entinostat 0.062 | vorinostat 0.048 | silmitasertib 0.017 | [5] -0.077

UBAP2L (UniProt F8W726)
inactive: [3] 0.083 | vorinostat -0.033 | citarinostat 0.095 | silmitasertib 0.004 | [6] -0.066 | entospletinib -0.078

U2AF1L5 (UniProt P0DN76)
inactive: [2] 0.047 | [3] 0.07 | [4] -0.295 | citarinostat -0.28 | silmitasertib -0.024 | [6] -0.146 | entospletinib -0.497

UBE3B (UniProt Q7Z3V4)
UniProt Q7Z3V4, sequence (Q7Z3V4 whole entry, looked up): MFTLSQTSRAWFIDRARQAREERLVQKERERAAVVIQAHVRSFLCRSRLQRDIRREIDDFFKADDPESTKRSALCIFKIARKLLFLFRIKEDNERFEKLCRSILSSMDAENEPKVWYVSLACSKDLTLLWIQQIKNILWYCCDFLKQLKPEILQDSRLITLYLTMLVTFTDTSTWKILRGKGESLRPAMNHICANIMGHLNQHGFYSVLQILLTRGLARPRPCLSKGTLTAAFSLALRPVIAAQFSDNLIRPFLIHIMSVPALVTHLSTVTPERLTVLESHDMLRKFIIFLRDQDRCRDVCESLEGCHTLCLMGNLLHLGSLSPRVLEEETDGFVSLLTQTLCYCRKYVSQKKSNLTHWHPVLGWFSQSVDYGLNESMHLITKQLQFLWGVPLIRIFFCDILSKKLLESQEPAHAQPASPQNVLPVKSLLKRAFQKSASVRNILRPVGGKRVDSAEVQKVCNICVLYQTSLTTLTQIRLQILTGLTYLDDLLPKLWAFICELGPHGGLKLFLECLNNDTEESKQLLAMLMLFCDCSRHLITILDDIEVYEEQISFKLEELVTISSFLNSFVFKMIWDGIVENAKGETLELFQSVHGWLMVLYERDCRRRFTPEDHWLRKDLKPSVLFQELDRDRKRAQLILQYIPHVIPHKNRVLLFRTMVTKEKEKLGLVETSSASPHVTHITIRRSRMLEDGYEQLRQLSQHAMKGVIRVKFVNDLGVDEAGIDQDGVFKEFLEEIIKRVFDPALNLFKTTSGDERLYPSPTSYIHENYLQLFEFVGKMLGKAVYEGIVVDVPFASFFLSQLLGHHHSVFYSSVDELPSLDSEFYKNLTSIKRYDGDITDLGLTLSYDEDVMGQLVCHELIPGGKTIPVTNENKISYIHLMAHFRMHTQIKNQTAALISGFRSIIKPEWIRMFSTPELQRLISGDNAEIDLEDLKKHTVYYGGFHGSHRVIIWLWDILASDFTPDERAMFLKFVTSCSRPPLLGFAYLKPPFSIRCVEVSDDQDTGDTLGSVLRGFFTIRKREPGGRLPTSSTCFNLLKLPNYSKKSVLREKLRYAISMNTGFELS
inactive: [1] 0.034 | [2] -0.043 | entinostat -0.046 | [5] -0.037

UBXN8 (UniProt O00124)
UniProt O00124, sequence (O00124 whole entry, looked up): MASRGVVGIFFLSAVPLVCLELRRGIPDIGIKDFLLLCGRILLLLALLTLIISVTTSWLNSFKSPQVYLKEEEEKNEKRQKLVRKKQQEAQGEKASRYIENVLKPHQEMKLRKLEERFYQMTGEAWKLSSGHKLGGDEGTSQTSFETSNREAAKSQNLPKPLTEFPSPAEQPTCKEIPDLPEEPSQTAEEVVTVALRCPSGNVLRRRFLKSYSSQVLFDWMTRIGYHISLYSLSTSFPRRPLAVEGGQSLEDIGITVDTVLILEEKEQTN
inactive: [1] -0.139 | [2] -0.103 | [4] -0.344 | entinostat 0.046 | vorinostat -0.055 | citarinostat 0.037 | [5] -0.05 | [6] -0.143 | entospletinib -0.231

XAB2 (UniProt Q9HCS7)
UniProt Q9HCS7, sequence (Q9HCS7 whole entry, looked up): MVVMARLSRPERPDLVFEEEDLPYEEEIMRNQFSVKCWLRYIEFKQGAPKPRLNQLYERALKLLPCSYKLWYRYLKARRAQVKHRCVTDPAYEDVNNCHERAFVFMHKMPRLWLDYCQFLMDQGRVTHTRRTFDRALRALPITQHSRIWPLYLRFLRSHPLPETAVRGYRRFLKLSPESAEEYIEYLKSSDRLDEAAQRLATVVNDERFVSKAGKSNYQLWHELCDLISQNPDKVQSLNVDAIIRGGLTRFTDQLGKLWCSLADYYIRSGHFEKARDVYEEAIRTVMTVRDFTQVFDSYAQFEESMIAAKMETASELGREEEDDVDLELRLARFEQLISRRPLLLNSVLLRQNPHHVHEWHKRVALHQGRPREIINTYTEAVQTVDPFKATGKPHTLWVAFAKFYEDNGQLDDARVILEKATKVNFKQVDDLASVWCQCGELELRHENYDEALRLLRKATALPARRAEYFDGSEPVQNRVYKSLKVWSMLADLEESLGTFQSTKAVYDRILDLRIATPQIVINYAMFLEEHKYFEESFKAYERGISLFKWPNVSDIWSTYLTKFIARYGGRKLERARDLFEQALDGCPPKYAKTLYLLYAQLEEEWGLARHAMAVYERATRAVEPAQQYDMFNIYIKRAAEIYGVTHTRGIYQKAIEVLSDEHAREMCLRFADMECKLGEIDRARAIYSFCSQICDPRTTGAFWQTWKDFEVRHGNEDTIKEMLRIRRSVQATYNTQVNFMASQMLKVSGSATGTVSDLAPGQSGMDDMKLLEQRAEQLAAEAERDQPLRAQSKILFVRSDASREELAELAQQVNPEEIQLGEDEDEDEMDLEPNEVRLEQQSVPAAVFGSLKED
inactive: [3] 0.011 | silmitasertib 0.038 | [5] 0.298

TSPAN13 (UniProt O95857)
UniProt O95857, sequence (O95857 whole entry, looked up): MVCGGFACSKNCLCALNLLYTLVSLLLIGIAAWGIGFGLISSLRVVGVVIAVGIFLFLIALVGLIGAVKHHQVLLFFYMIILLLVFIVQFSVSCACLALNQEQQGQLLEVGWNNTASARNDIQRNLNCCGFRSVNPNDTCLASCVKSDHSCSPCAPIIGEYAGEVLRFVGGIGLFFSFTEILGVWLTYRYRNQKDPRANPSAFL
inactive: [1] -0.091 | [3] -0.125 | [4] 0.03 | entinostat -0.109 | vorinostat 0.002 | silmitasertib 0 | [5] -0.166

WARS1 (UniProt G3V227)
inactive: [2] 0.045 | [4] -0.115 | [5] -0.084

UTP20 (UniProt O75691)
inactive: [5] 0.009

WDR75 (UniProt Q8IWA0)
UniProt Q8IWA0, sequence (Q8IWA0 whole entry, looked up): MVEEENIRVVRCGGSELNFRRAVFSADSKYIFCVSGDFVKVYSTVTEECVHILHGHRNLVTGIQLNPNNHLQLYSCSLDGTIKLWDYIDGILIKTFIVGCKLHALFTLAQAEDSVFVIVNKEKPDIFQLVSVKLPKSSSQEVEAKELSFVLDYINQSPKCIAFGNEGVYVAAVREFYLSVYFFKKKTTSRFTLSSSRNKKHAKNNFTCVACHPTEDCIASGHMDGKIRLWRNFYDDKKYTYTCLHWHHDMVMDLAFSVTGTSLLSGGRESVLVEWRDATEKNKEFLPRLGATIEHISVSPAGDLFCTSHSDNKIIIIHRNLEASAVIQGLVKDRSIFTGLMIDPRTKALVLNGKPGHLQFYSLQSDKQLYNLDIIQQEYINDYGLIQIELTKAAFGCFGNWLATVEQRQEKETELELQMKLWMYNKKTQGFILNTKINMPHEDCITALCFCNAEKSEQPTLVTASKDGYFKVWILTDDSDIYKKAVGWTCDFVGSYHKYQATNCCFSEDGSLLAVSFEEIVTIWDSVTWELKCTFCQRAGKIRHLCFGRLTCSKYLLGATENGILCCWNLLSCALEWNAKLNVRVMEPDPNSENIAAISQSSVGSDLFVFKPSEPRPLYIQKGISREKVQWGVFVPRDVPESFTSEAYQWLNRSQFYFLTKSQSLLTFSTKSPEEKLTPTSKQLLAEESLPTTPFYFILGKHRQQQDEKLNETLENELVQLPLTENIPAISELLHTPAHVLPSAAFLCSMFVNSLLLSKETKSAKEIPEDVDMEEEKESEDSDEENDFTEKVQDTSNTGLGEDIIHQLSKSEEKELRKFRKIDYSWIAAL
inactive: [2] -0.004 | [3] 0.173 | [4] -0.125 | silmitasertib 0.086 | [5] 0.17

WDR46, A0A0G2JJL1
inactive: [1] 0.222 | [3] 0.515 | [4] 0.146 | entinostat -0.113 | citarinostat -0.163 | silmitasertib 0.247 | [5] 0.284 | [6] 0.013 | entospletinib 0.023
